Screens from PubChem BioAssay.
In the library only some 0.4% were active in any assay of this set; here they are far more common.
AID inhibitor – blocks human AID cytidine deaminase activity | Q9GZX7 | AID deamination FRET fluorescence, UDG-coupled, 4 h | Potency, µM (series often up to 115 µM), actives largely listed as inhibitors | actives 0.32% (n = 91,000) | AID 1347428; note: nearly all actives have a fitted effect of over 25% in size
Target sequence (Q9GZX7 whole entry, looked up): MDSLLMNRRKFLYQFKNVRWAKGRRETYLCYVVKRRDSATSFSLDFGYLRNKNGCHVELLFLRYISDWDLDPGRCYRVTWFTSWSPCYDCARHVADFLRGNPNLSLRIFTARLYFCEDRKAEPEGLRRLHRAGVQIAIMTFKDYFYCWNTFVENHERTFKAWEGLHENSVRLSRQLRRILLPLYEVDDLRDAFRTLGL
UDG counter – counter-screen for AID inhibitors: uracil-DNA glycosylase inhibition | Potency, µM (top dose mostly 115 µM), for the others: top-dose activity change, negative = inhibition, usual class: inhibitors | actives 0.14% (n = 91,000) | FRET deamination/UDG coupled assay, UDG read, 4 h; note: nearly all actives have a fitted effect of over 65% in size
* = called active by the depositor; i = inactive; ? = inconclusive; ! = not confirmed by another sample; [ ] = remark or other dose. Calls come from the whole dose curve; as a rule, active = well fitted curve in the direction sought with a large enough effect; inconclusive = small, poorly fitted or top-dose-only effect, or another doubt; inactive = no such curve, though single readings can be large; an effect the other way counts as inactive or inconclusive. % is set by controls: 0 for no effect and ±100 for the full control effect; potency is the fitted concentration of half-maximal effect.

SMILES | AID inhibitor | UDG counter
Cc1ccc(NC(=O)c2c(C)nc3sc(C(=O)Nc4ccc(F)cc4)c(N)c3c2-c2ccccc2Cl)c(C)c1 | i | 11%
Cc1cccc(N(C)S(=O)(=O)c2cc(-c3cnc(C4CC4)o3)ccc2C)c1 | ? | 79µM*
Cc1ccc(NC(=O)c2cccc(NC(=O)NC(C)C)c2)cc1Cl | i | 0%
CCOc1ccc(C(=O)c2cn(CC(=O)Nc3ccc4c(c3)OCO4)c3ccc(OCC)cc3c2=O)cc1 | i | 4%
O=c1c(C(F)(F)F)nc2ccccc2n1CC(O)COCc1ccccc1 (stereo not given) | i | -1%
CCCCNC(=O)c1cnn2c(C)c(Cc3c(C)cc(C)cc3C)c(C)nc12 | ? | -28%
CCCCN(C)C(=O)Cn1c(=O)n(Cc2ccc3c(c2)OCO3)c(=O)c2sccc21 | i | -15%
Cc1ccc(Cn2ccnc2SCC(=O)Nc2ccc3c(c2)OCCO3)cc1 | i | -13%
CCc1ccc(NS(=O)(=O)c2cc(-c3cnc(C4CC4)o3)ccc2C)cc1 | i | -9%
CCOc1ccc(-c2nn(-c3ccccc3)cc2C2NC(=O)NC(C)=C2C(=O)OC(C)C)cc1C (stereo not given) | 45µM*! | ?
COc1cccc(N2CCN(C(=O)c3ccc4c(Cl)c5c(nc4c3)CCCC5)CC2)c1 | 20µM* | -13%
O=C(C1CC1)N(Cc1ccc2c(c1)CN(S(=O)(=O)c1cc(F)ccc1F)CCO2)c1ccccc1 | i | 89µM*
O=S(=O)(NCCc1nnc2ccc(SCc3cccc(Cl)c3)nn12)c1ccccc1 | 40µM* | 21%
COc1cc(OC)c(N(C)C(=O)c2nn(C)c3c2CSc2ccccc2-3)cc1Cl | 45µM* | -17%[57.5 µM]
Cc1cc(C)c(NC(=O)CCc2c[nH]c3ccccc23)c(C)c1 | i | 3%
